Bioassay records (PubChem BioAssay)
Shown are actives, neighbours in structure and some others; about 4.6% of the full set was active somewhere.
VACV Venus inh: vaccinia inhibition (Venus reporter). Potency, µM (highest dose often 36.5 µM), actives largely listed as inhibitors. 330,000 compounds, 0.46% hits. Vaccinia virus Venus reporter expression, fluorescence; calls by dose curve; tested in A549 cells; also: nearly all actives have a fitted effect of over 30% in size
HCV inh: blocks hepatitis C virus; AID 651820; Huh7.5.1 HCVcc-Cre infection, luciferase reporter, 44 h; Potency, µM (titrated, usually from 41.8 µM), usual class: inhibitors; 340,000 compounds, 3.4% hits; active = well fitted inhibition curve with a large enough effect; inconclusive = small, poorly fitted or top-dose-only effect, or another doubt; inactive = no such curve, though single readings can be large or run the other way
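Infectious HCV cell culture screen: compound-treated cells (1,000/well, pre-plated 4 h) are infected with HCVcc-Cre at roughly 0.5 moi and grown 44 h. Infection is quantified by luciferase signal after 15 min substrate incubation at room temperature.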
VACV mCherry inh: vaccinia inhibition (mCherry reporter) | AID 720579 | Potency, µM (doses to about 36.5 µM), hits mostly inhibitors | Vaccinia virus mCherry reporter infection, fluorescence | 310,000 compounds, 0.63% hits; calls by dose curve; tested in A549 cells; also: nearly all actives have a fitted effect of over 35% in size
Lassa entry inh: inhibitors of Lassa virus binding or cell entry | Lassa virus pseudotype entry inhibition, cell reporter | Potency, µM (top dose mostly 37.9 µM), most hits filed as inhibitors | 300,000 compounds, 1.2% hits; calls by dose curve; tested in HEK293 cells; also: nearly all actives have a fitted effect of over 50% in size
MARV entry inh: Marburg virus entry inhibition. 300,000 compounds, 1.8% hits. Marburg virus pseudotyped entry inhibition, cell reporter. AID 540276. Potency, µM (series often up to 37.8 µM), usual class: inhibitors; calls by dose curve; tested in HEK293 cells
Of the large screens only hits and unclear results are named; the others gave an inactive call; ! = a repeat was not active.

Cc1ccc(Nc2nc(N)nc(CN3CCN(Cc4ccc5c(c4)OCO5)CC3)n2)cc1C	VACV Venus inh inconclusive, HCV inh inconclusive, VACV mCherry inh inconclusive, MARV entry inh inconclusive
COCCNc1nc(SCC(=O)N2CCN(c3ccccc3OC)CC2)nc2ccccc12	HCV inh 10µM, MARV entry inh inconclusive (no result: VACV Venus inh, VACV mCherry inh)
CCc1cccc(C)c1NC(=O)c1cc(S(=O)(=O)N2CCN(c3ccccc3)CC2)ccc1F	none (no result: HCV inh, MARV entry inh)
Cc1ccc(NC(=O)Cn2c(=O)n(Cc3ccco3)c(=N)c3c4c(sc32)COC(C)(C)C4)cc1	HCV inh 3.16µM (no result: VACV mCherry inh)
CCOc1ccccc1CNC(=O)C1CCN(C(=O)N2CC(CC)Oc3ccc(C)cc32)CC1 (stereo unspecified)	Lassa entry inh inconclusive (no result: HCV inh, MARV entry inh)
CN1CCc2ccccc2Cc2[nH]c3ccccc3c2CC1	MARV entry inh 11.2µM!
C#CCn1cc(/C=C2\NC(=O)NC2=O)c2ccccc21	VACV mCherry inh 4.5µM, MARV entry inh inconclusive
COc1ccc(Cn2c(=O)n(Cc3ccco3)c(=N)c3c4c(sc32)COC(C)(C)C4)cc1	VACV Venus inh inconclusive, HCV inh 12.6µM, Lassa entry inh inconclusive (no result: VACV mCherry inh)
C/C(=N\N1CCCCC1c1cccnc1)c1c(O)n(C2CCCCC2)c(=S)[nH]c1=O (stereo unspecified)	HCV inh inconclusive, VACV mCherry inh inconclusive, Lassa entry inh inconclusive, MARV entry inh 15µM
COc1cc([C@@H]2c3cc4c(cc3[C@H](OC(C)=O)[C@H]3COC(=O)[C@@H]23)OCO4)cc(OC)c1OC	VACV mCherry inh inconclusive (no result: HCV inh, Lassa entry inh, MARV entry inh)
CN(C1=C(N2CCCCC2)C(=O)c2ccccc2C1=O)c1ccccc1	HCV inh 13µM, Lassa entry inh inconclusive, MARV entry inh inconclusive
CN1CCN(C(=O)N2c3ccccc3C=Cc3ccccc32)CC1	Lassa entry inh inconclusive, MARV entry inh 10µM
Cc1ccc(-c2c(C)n3c4c(=O)n(C)c(=O)n(C)c4nc3n2CCCO)cc1	Lassa entry inh 8.9µM, MARV entry inh inconclusive (no result: HCV inh)
CCCCN1CCc2c([nH]c3ccccc23)C1=O	MARV entry inh inconclusive (no result: VACV mCherry inh)
COc1ccc(/C=C/C(=O)NC(=S)Nc2ccccc2C(=O)NC2CCCCC2)cc1	HCV inh 25µM, Lassa entry inh inconclusive
O=C(/C=C/c1ccc(Cl)cc1)NC(=S)Nc1ccc(NC(=O)c2ccco2)cc1	HCV inh inconclusive, Lassa entry inh 1.6µM, MARV entry inh inconclusive
Cc1cccc(NC(=O)c2cccc(N3C(=O)C4C5C=CC(C6CC56)C4C3=O)c2)c1 (stereo unspecified)	HCV inh 11µM, MARV entry inh inconclusive
O=C(NCCc1csc(-c2ccccc2)n1)c1c(F)cccc1F	HCV inh inconclusive (no result: Lassa entry inh, MARV entry inh)
Cc1ccc(NC(=O)N(Cc2ccc3c(c2)OCO3)C2CCN(Cc3ccccc3)CC2)cc1C	Lassa entry inh inconclusive (no result: HCV inh, MARV entry inh)
COC(=O)C1=C(c2ccc(-c3ccccc3)c(F)c2)C[C@@H]2CC[C@H]1N2C(=O)N1CCC(C)CC1	VACV Venus inh inconclusive, HCV inh inconclusive (no result: Lassa entry inh, MARV entry inh)
O=C(COc1ccc([N+](=O)[O-])cc1)Nc1cccc2cccnc12	none (no result: HCV inh)
COc1ccc(OC)c(S(=O)(=O)Nc2cc(OC)c(Cl)cc2OC)c1	MARV entry inh inconclusive
CCCCNC(=O)c1ccc2c(c1)NC(=O)C(CS(=O)(=O)Cc1cccc(C)c1)N2 (stereo unspecified)	Lassa entry inh inconclusive (no result: HCV inh, MARV entry inh)
CCOc1cccc2sc(=NC(=O)c3ccco3)n(CC(=O)OC)c12	HCV inh 11µM, MARV entry inh inconclusive
COc1cc2c(cc1NC(=O)C1CCCO1)oc1ccccc12 (stereo unspecified)	HCV inh 7.9µM
CC1CN(c2ccc([N+](=O)[O-])c(NCCOc3ccccc3)c2)CC(C)N1 (stereo unspecified)	VACV Venus inh inconclusive, HCV inh inconclusive, MARV entry inh inconclusive
NC(=O)c1ccc(-c2nc(-c3ccc4c(c3)OCO4)c(-c3ccccn3)[nH]2)cc1	Lassa entry inh 6.28µM (no result: VACV Venus inh, HCV inh, VACV mCherry inh, MARV entry inh)
CC1=C(C(N)=O)C(c2ccc(C)cc2)n2nc(SCc3ccccc3F)nc2N1 (stereo unspecified)	none (no result: HCV inh)
COc1cc(NC(=O)c2cccs2)c(OC)cc1NC(=O)Cc1ccccc1	HCV inh 35µM (no result: Lassa entry inh)
CCOC(=O)/C=C/c1cnn(-c2ccccc2)c1	MARV entry inh inconclusive
O=C1C(NS(=O)(=O)c2ccccc2)=C(N2CCN(c3ccc(F)cc3)CC2)C(=O)c2ccccc21	VACV Venus inh inconclusive, VACV mCherry inh 0.32µM (no result: Lassa entry inh, MARV entry inh)
Cn1c(NCc2c(O)ccc3ccccc23)nc2ccccc21	HCV inh inconclusive, MARV entry inh 20.6µM (no result: VACV Venus inh, VACV mCherry inh)
CCN(CC)CCCNC(=O)c1cc(-c2ccc(Cl)c(Cl)c2)on1	VACV Venus inh inconclusive, HCV inh 1.4µM, MARV entry inh inconclusive
CCC(=O)Nc1nn(C)c2nc3c(C)cccc3cc12	HCV inh 10µM (no result: VACV mCherry inh)
CCCCNc1c(-c2ccc(OC)c(SC3CCCCC3)c2)nc2ccc(C)cn12	VACV Venus inh 11.2µM, HCV inh inconclusive, VACV mCherry inh 10µM (no result: Lassa entry inh, MARV entry inh)
COc1ccc2nc(NC(=O)c3ccc(S(=O)(=O)N4CCCC(C)C4)cc3)sc2c1 (stereo unspecified)	none (no result: HCV inh, MARV entry inh)
Cc1ccc(CN2C(=O)N(c3ccc(F)cc3)C(=O)C2CC(=O)Nc2ccc(Cl)cc2)cc1 (stereo unspecified)	none (no result: HCV inh)
COc1cc(=O)n2c(c1C(=O)NCc1cccc(F)c1)CCN(Cc1cccnc1)CC2	none (no result: HCV inh, Lassa entry inh, MARV entry inh)
CC1CCCCN1C(=O)Cn1c(=O)n(-c2ccc(Cl)cc2)c(=O)c2c3c(sc21)CCC3 (stereo unspecified)	MARV entry inh inconclusive (no result: HCV inh)
Cn1cc(S(=O)(=O)c2ccc(Cl)cc2)c(=O)c2cc(F)c(N3CCCC3)cc21	none (no result: HCV inh, MARV entry inh)
COc1cc(Cl)c(C)cc1NC(=O)NC1COc2ccccc2C1 (stereo unspecified)	none (no result: HCV inh, MARV entry inh)
Cc1cccnc1NC(=S)NC(=O)/C=C/c1ccccc1	MARV entry inh inconclusive
CCN(CC)S(=O)(=O)c1cc(NC(=O)Cc2ccsc2)ccc1C	VACV Venus inh inconclusive, HCV inh 13µM, VACV mCherry inh inconclusive, Lassa entry inh 0.46µM
CCc1ccccc1NC(=O)/C(=C/c1ccco1)c1ccccc1	HCV inh inconclusive, Lassa entry inh 15.8µM, MARV entry inh inconclusive (no result: VACV mCherry inh)
CC(=O)c1cccc([N+](=O)[O-])c1	HCV inh inconclusive (no result: Lassa entry inh, MARV entry inh)
O=C(Cn1cc(S(=O)(=O)Cc2ccc(F)cc2)c2ccccc21)NCc1ccccc1	none (no result: HCV inh, MARV entry inh)
O=C(NC1CC1)c1cccc(Nc2ccc(-c3ccc4c(c3)OCCO4)nn2)c1	HCV inh 10µM, Lassa entry inh inconclusive, MARV entry inh inconclusive (no result: VACV Venus inh, VACV mCherry inh)
C[C@@H]1N[S+](=O)([O-])c2cc(Cl)ccc2O[C@H]1c1ccccc1	none (no result: VACV Venus inh, HCV inh, VACV mCherry inh, MARV entry inh)
CCOc1ccc2cc(C#N)c(SCC(=O)N3CCOCC3)nc2c1	HCV inh inconclusive (no result: VACV Venus inh, VACV mCherry inh)
CC(C)NS(=O)(=O)c1ccc(NC(=O)Cc2ccsc2)cc1	none (no result: VACV Venus inh, VACV mCherry inh, Lassa entry inh, MARV entry inh)
CN(C(=O)c1ccccc1Cl)c1ccccc1C(=O)NCc1ccccc1	none
COc1ccc2cc(C3CC(c4ccco4)=NN3S(=O)(=O)c3ccccc3)c(Cl)nc2c1 (stereo unspecified)	HCV inh inconclusive, Lassa entry inh inconclusive, MARV entry inh inconclusive
CC(/C=N/NC(=O)c1nnn(-c2nonc2N)c1C(C)C)=C\c1ccccc1	HCV inh 10µM (no result: VACV Venus inh, VACV mCherry inh, Lassa entry inh, MARV entry inh)
